Values without a mark were called inactive.
Test: ATP-based viability of Huh7 replicon cells – cell-based, CellTiter-Glo luminescence, basal, 48 h, cytotoxicity control for HCV replication inhibitor project, primary screen (AID 1143);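 further: Huh7 hepatoma cells carrying a hepatitis C replication reporter with no stimulus; test concentration not given here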
Conditions: higher = more signal, called active from +8 up or from −8 down

Structure (SMILES)	z-score
COCCOC(=O)N1C(=O)[C@@]2(c3ccccc31)[C@H](c1ccc(O)cc1)N1[C@H](c3ccccc3)[C@H](c3ccccc3)OC(=O)[C@H]1[C@@H]2C(=O)Nc1nc2ccccc2s1	-1.67
C=CCOC(=O)[C@H]1[C@@H]2C(=O)O[C@@H](c3ccccc3)[C@@H](c3ccccc3)N2[C@@H](c2ccc(OCCOC(=O)[C@H]3C[C@H]4C(=O)N[C@@H](CCCCN(C)C)C(=O)N4[C@H]3c3ccc(O)cc3)cc2)[C@]12C(=O)Nc1ccc(I)cc12	-0.264
NC(=O)[C@@H]1[C@H]2C(=O)O[C@H](c3ccccc3)[C@H](c3ccccc3)N2[C@H](c2ccc(O)cc2)[C@@]12C(=O)Nc1ccccc12	-4.14
CC(C)C[C@@H]1NC(=O)[C@H](C(C)C)NC(=O)[C@@]23C(=O)N[C@@H](Cc4ccccc4)C2[C@H](C)[C@@]2(C)O[C@H]2C3/C=C/CC/C=C/CNC1=O (stereo not given in full)	-3.05
COC(=O)C(CC#Cc1ccc2c(c1)[C@]1(C(=O)N2)[C@H](c2ccc(OCCO)cc2)N2[C@H](c3ccccc3)[C@H](c3ccccc3)OC(=O)[C@H]2[C@@H]1C(=O)Nc1nc2ccccc2s1)C(=O)OC	-1.68
O=C1NC(=O)C2C1C=CC(C(O)c1cc(C(F)(F)F)cc(C(F)(F)F)c1)N2Nc1ccccn1 (stereo not given)	0.804
Cc1ccc(S[C@]2(C(=O)NCCCN(C)C)CC(=O)N(Cc3cc(C(F)(F)F)cc(C(F)(F)F)c3)[C@@H]2c2ccc(CO)cc2I)cc1	-1.21
C=C(C(=O)CC[C@@H](OC(=O)c1cccnc1)c1ccccc1OCCO)C(C)C	-1.25
COc1cc(NN2C(C(O)c3ccco3)C=CC3C(=O)N(c4ccccc4)C(=O)C32)cc(OC)c1OC (stereo not given)	-2.49
COC(=O)[C@@]1(Cc2ccc(OC)cc2)[C@H]2c3cc(C(=O)N(C)C)n(CCc4ccccn4)c3C[C@H]2CN1C(=O)c1ccccc1	-2.18
O=C(NC1CC1)[C@@H]1c2ccccc2C(=O)N(Cc2ccccc2Cl)[C@H]1c1ccc(CO)cc1	-2.67
COC(=O)[C@@]1(Cc2ccc(F)cc2)[C@H]2c3cc(C(=O)N(C)C)n(Cc4ccccc4)c3C[C@H]2CN1C(=O)c1ccccc1	-2.67
O=C1C2C=CC(C(O)CCc3ccccc3)N(Nc3ccccc3F)C2C(=O)N1c1ccccc1 (stereo not given)	-0.381
C=C[C@H](CO[Si](CC)(CC)CC)N(Cc1ccc(OC(C)=O)c(OC)c1)S(=O)(=O)c1ccc(Br)cc1	-4.96
O=C1O[C@@H](c2ccccc2)[C@@H](c2ccccc2)N2[C@@H](c3ccccc3OCCO)[C@]3(C(=O)Nc4ccc(C#CC5=CCCCC5)cc43)[C@@H](C(=O)N3CCCCCCC3)[C@H]12	-4.53
CCOC(=O)[C@H]1C/C=C/C[C@H](C(=O)OCC)C(=O)O[C@H]2[C@@H](OC)O[C@H](CO)[C@@H](OC(=O)c3c(OC)cccc3OC)[C@@H]2OC1=O	-4.57
CCC(CC)C(O)C1C=CC2C(=O)NC(=O)C2N1Nc1ccc(Cl)cc1Cl (stereo not given)	-0.776
CCOC(=O)C[C@H]1[C@H](OC(=O)c2ccc(C(=O)c3ccccc3)cc2)[C@@H](NC(=O)c2ccc3ccccc3c2)c2cc(OCCCO)ccc2N1C(=O)Cc1ccc(OC)cc1	-0.132

Structure (SMILES)	z-score
COC(=O)[C@@]1(CCC(=O)OC(C)(C)C)N=C(c2ccc(OCCCO)cc2)O[C@H]1c1ccccc1N=[N+]=[N-]	-4.35
COC(=O)[C@@]1(Cc2ccc(OC)cc2)[C@H]2c3cc(C(=O)N(C)C)n(Cc4ccccn4)c3C[C@H]2CN1C(=O)c1ccccc1	-1.17
CCCC[C@@H]1C[C@H]1[C@@H](NC(=O)c1ccccc1)c1ccc(C(=O)OC)cc1	-0.977
CCCCCCc1nc(-c2ccc(OC)nc2)cc2c1[Si](C(C)C)(C(C)C)O[C@H]2c1ccccc1	-0.295
COC(=O)C(CC#Cc1ccc2c(c1)[C@]1(C(=O)N2)[C@H](C(=O)Nc2nc3ccccc3s2)[C@H]2C(=O)O[C@H](c3ccccc3)[C@H](c3ccccc3)N2[C@@H]1c1ccccc1OCCO)C(=O)OC	-5
CN(C)C(=O)[C@@]1(CCS(=O)(=O)c2ccccc2)COC(c2ccc(OCCCO)cc2)=N1	-3.66
COc1ccc(C#Cc2ccc3c(c2)[C@]2(C(=O)N3)[C@H](C(=O)Nc3nc4ccccc4s3)[C@H]3C(=O)O[C@H](c4ccccc4)[C@H](c4ccccc4)N3[C@@H]2c2ccc(O)cc2)cc1	-1.3
C=C(CC1([C@@H](NP(=O)(c2ccccc2)c2ccccc2)[C@H]2C[C@@H]2CCCC)CC1)c1ccccc1	-3.74
C=CCN1C(=O)[C@@]2(CC=C)N=C(c3ccc(OCCCO)cc3)O[C@H]2c2ccccc21	-3.88
CCCC[C@@H]1C[C@H]1[C@@H](NC(=O)c1ccco1)c1ccc(-c2ccccc2)cc1	-2.51
C=C(C)[C@@H]1CC=C(C(O)C2C=CC3C(=O)N(C)C(=O)C3N2Nc2ccccc2)CC1 (stereo not given in full)	0.435
O=C1C2C=CC(C(O)Cc3ccccc3)N(n3cnnc3)C2C(=O)N1Cc1ccccc1 (stereo not given)	0.0633
C=C(COC)/C(=C/C[C@@H](OC(C)=O)c1ccc(OCCO)cc1)c1cnc2ccccc2c1	-2.22
COCCOC(=O)N1C(=O)[C@@]2(c3cc(C#CCNC(N)=O)ccc31)[C@H](C(=O)N1CCN(c3ncccn3)CC1)[C@H]1C(=O)O[C@H](c3ccccc3)[C@H](c3ccccc3)N1[C@@H]2c1ccc(OCCO)cc1	0.0164
C=CCOC(=O)[C@@H]1[C@H]2C(=O)O[C@H](c3ccccc3)[C@H](c3ccccc3)N2[C@H](c2ccc(OCCOC(=O)[C@@H]3C[C@@H]4C(=O)NCC(=O)N4[C@@H]3c3ccc(O)cc3)cc2)[C@@]12C(=O)Nc1ccc(I)cc12	0.489
CC#CC(=O)Oc1ccccc1C=CC(=O)OCC	-1.99
CCCC[C@@H]1C[C@H]1[C@@H](NC(=O)c1ccco1)c1ccccc1C(F)(F)F	-0.547
